Each structure is given as a SMILES string. Results filed as inconclusive are left out. Calls of active or inactive are those of the source. How the source made its calls, unless noted: active means hit-call score of the fitted dose curve at least 0.9, where 1 is the maximum; inactive means score below 0.9.

Assay [1] is described as follows: BSK_4H_Eotaxin3: BioMAP Diversity Plus: 4H Assay for Eotaxin 3 Biomarker Activity (AID 2283000).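 On outcome: CCL26 protein level quantified by ELISA in parallel with SRB cytotoxicity check.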 The following applies: primary human endothelial cells (HUVEC); actives raise or lower the signal. Put shortly: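 ELISA quantitation of CCL26 (Eotaxin-3) protein from chemically dosed human vascular endothelial cells at 24 h; increases and decreases both scored relative to DMSO-treated baseline.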

The target in assay [2] is human Peroxisome Proliferator-activated Receptor alpha (PPARa), PPARA (gene 5465) (UniProt Q07869). As to the kind of experiment: ATG_PPARa_TRANS: Attagene TRANS-FACTORIAL HepG2 Assay for human Peroxisome Proliferator-activated Receptor alpha (PPARa) (AID 2283001; active means hit-call score of the fitted dose curve at least 0.9, where 1 is the maximum;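 on AC50: potency for gain of reporter signal over DMSO so agonist or activator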). Put shortly:
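HepG2 cells transiently transfected with multiplexed GAL4-UAS reporter units and chimeric NR-Gal4 constructs were dosed for 24 h. Reporter mRNA was measured by RT-PCR with fluorescent labelling and capillary electrophoresis; gain of signal fitted against DMSO.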

The target of assay [3] is human Peroxisome Proliferator-activated Receptor delta (PPARd), PPARD (gene 5467) (UniProt Q03181). As to the kind of experiment: ATG_PPARd_TRANS: Attagene TRANS-FACTORIAL HepG2 Assay for human Peroxisome Proliferator-activated Receptor delta (PPARd) (AID 2283002; active means hit-call score of the fitted dose curve at least 0.9, where 1 is the maximum). A digest of the protocol: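 HepG2 cells transiently transfected with multiplexed GAL4-UAS reporter units and exogenous chimeric NR-Gal4 proteins; 24 h compound exposure. Reporter mRNA measured by RT-PCR, 6-FAM labelling, HpaI digestion and capillary electrophoresis; gain of signal versus DMSO.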
Chain of human Peroxisome Proliferator-activated Receptor delta (PPARd), PPARD (gene 5467) (Q03181 whole entry, looked up, the tested form may be a part): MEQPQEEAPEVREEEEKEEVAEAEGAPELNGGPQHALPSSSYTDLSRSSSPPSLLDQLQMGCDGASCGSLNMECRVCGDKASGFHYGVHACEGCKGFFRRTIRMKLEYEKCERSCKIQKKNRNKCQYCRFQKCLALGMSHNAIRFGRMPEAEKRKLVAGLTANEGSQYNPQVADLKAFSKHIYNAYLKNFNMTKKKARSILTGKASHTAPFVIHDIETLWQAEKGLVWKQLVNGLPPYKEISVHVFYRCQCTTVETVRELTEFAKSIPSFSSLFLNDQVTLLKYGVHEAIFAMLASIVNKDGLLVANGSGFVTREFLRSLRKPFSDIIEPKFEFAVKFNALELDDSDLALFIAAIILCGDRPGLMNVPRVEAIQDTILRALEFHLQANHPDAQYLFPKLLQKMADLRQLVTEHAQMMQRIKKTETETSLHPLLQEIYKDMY

Read-out in assay [4]: Intercellular Adhesion Molecule 1 (ICAM1), ICAM1 (gene 3383)
The assay can be described thus: BSK_3C_ICAM1: BioMAP Diversity Plus: 3C Assay for Intercellular Adhesion Molecule 1 (ICAM1) Biomarker Activity (AID 2283003). The following applies: primary human endothelial cells (HUVEC); actives raise or lower the signal. Put shortly: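 Human vascular endothelial primary cells, 3C conditions, 24 h treatment. ICAM-1 by ELISA.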

In assay [5] the target is Retinoic acid receptor alpha (Homo sapiens) (UniProt P10276). As to the kind of experiment: ATG_RARa_TRANS: Attagene TRANS-FACTORIAL HepG2 Assay for human Retinoic Acid Receptor alpha (RARa) (AID 2283005; active means hit-call score of the fitted dose curve at least 0.9, where 1 is the maximum). A digest of the protocol:
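HepG2 cells transiently transfected with multiple reporter units expressing chimeric RARα-GAL4 fusion, with GAL4-UAS-driven reporters. After 24 h compound exposure, reporter mRNA induction quantified by RT-PCR and capillary electrophoresis with fluorescent labeling; gain-of-signal fitted relative to DMSO control.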

A short description of assay [6]: BSK_3C_Proliferation: Cell Proliferation Assessment in the BioMAP Diversity Plus: 3C Assay (AID 2283006).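 On AC50: potency may reflect either rise or fall in cell number versus DMSO.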 The following applies: primary human endothelial cells (HUVEC). Put shortly:
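Proliferation of human vascular endothelial primary cells after 48 h dosing, quantified as SRB-stained protein at 560 nm relative to DMSO.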

Assay [7] concerns the target Peroxisome proliferator-activated receptor gamma (Homo sapiens) (UniProt P37231). As to the kind of experiment: ATG_PPARg_TRANS: Attagene TRANS-FACTORIAL HepG2 Assay for human Peroxisome Proliferator-activated Receptor-gamma (PPARg) (AID 2283007; active means hit-call score of the fitted dose curve at least 0.9, where 1 is the maximum). Put shortly: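 Twenty-four hours after chemical dosing of transiently transfected HepG2 cells, isolated RNA was converted to cDNA, reporter sequences amplified and 6-FAM-labelled, then HpaI-digested and analysed by capillary electrophoresis. Signal increase against DMSO was fitted.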

Assay [8] has as its target Nuclear receptor subfamily 1 group I member 2 (Homo sapiens) (UniProt O75469). The assay can be described thus: ATG_PXR_TRANS: Attagene TRANS-FACTORIAL HepG2 Assay for human Pregnane X Receptor (PXR) (AID 2283008; active means hit-call score of the fitted dose curve at least 0.9, where 1 is the maximum). A digest of the protocol:
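HepG2 cells transiently transfected with multiple reporter units, here a PXR-GAL4 chimera driving a GAL4-UAS reporter; 24 h compound exposure. Reporter mRNA measured by RT-PCR, FAM labelling and capillary electrophoresis; gain of signal fitted against DMSO baseline.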

In assay [9] the target is human Retinoic Acid Receptor gamma (RARg), RARG (gene 5916) (UniProt P13631). As to the kind of experiment: ATG_RARg_TRANS: Attagene TRANS-FACTORIAL HepG2 Assay for human Retinoic Acid Receptor gamma (RARg) (AID 2283009; active means hit-call score of the fitted dose curve at least 0.9, where 1 is the maximum). Put shortly:
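HepG2, RARg-GAL4 TRANS system, 24 h exposure; reporter mRNA by RT-PCR + CE fluorescence; increase over DMSO.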

For assay [10], the target named is Retinoic acid receptor RXR-alpha (Homo sapiens) (UniProt P19793). The assay can be described thus: ATG_RXRa_TRANS: Attagene TRANS-FACTORIAL HepG2 Assay for human Retinoid X Receptor alpha (RXRa) (AID 2283012; active means hit-call score of the fitted dose curve at least 0.9, where 1 is the maximum). A digest of the protocol: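 Cells (HepG2) carried transiently transfected GAL4-responsive reporter units. Following a 24 h chemical incubation, reporter mRNA induction was read via RT-PCR fragment analysis; DMSO served as negative control and baseline.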
Chain of Retinoic acid receptor RXR-alpha (Homo sapiens) (P19793 whole entry, looked up, the tested form may be a part): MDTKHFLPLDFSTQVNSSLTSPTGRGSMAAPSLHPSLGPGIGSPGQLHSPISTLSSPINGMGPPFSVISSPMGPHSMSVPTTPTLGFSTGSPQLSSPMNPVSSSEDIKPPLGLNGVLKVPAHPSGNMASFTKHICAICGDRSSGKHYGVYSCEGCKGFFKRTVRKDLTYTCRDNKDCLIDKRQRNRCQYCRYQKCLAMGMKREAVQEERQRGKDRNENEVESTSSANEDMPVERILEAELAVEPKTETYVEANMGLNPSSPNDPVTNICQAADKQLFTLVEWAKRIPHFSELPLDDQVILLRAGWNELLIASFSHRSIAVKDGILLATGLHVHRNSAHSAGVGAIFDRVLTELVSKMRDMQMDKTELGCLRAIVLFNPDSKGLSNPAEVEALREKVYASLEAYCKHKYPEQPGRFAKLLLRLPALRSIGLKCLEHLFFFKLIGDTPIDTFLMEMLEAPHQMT

The target in assay [11] is human Retinoid X Receptor beta (RXRb), RXRB (gene 6257) (UniProt P28702). The assay can be described thus: ATG_RXRb_TRANS: Attagene TRANS-FACTORIAL HepG2 Assay for human Retinoid X Receptor beta (RXRb) (AID 2283013; active means hit-call score of the fitted dose curve at least 0.9, where 1 is the maximum). A digest of the protocol: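 Multiplexed TRANS reporter assay in HepG2; 24 h dosing; reporter mRNA by RT-PCR/CE fluorescence; gain-of-signal relative to DMSO.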
Chain of human Retinoid X Receptor beta (RXRb), RXRB (gene 6257) (P28702 whole entry, looked up): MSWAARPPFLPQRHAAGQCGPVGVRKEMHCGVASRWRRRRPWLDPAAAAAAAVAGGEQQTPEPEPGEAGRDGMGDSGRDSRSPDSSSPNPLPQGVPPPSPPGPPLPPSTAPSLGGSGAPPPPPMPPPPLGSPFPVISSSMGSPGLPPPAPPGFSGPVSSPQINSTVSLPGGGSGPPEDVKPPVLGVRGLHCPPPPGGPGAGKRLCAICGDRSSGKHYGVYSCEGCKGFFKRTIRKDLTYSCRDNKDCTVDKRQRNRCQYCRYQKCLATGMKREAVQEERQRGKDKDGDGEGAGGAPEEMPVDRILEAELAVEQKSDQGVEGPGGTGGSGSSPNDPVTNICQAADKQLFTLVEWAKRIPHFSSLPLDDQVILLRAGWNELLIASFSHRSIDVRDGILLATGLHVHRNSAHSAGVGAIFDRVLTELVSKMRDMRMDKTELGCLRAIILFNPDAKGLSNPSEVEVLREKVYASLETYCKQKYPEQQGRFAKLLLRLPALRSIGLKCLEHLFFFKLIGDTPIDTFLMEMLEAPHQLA

Read-out in assay [12]: Interleukin-1 alpha (IL1a), IL1A (gene 3552)
As to the kind of experiment: BSK_BE3C_IL1a: BioMAP Diversity Plus: BE3C Assay for Interleukin-1 alpha (IL1a) Biomarker Activity (AID 2283016). The note with it: primary human bronchial epithelial cells; actives raise or lower the signal. A digest of the protocol:
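Cultures of primary human bronchial epithelial cells receive test chemical. After 24 h, IL-1a is quantified by ELISA, while parallel wells are fixed in TCA and SRB-stained for total protein. Changes in either direction are fitted relative to DMSO.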

Read-out in assay [13]: Monocyte Chemoattractant Protein-1 (MCP1), CCL2 (gene 6347)
As to the kind of experiment: BSK_3C_MCP1: BioMAP Diversity Plus: 3C Assay for Monocyte Chemoattractant Protein-1 (MCP1) Biomarker Activity (AID 2283017). The note with it: primary human endothelial cells (HUVEC); actives raise or lower the signal. Put shortly:
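Using human vascular primary endothelium, researchers measured MCP-1 by ELISA 24 h after treatment, with DMSO serving as negative control for bidirectional fitting.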

Read-out in assay [14]: Monocyte Chemoattractant Protein-1 (MCP1), CCL2 (gene 6347)
The assay can be described thus: BSK_4H_MCP1: BioMAP Diversity Plus: 4H Assay for Monocyte Chemoattractant Protein-1 (MCP1) Biomarker Activity (AID 2283018). The following applies: primary human endothelial cells (HUVEC); actives raise or lower the signal. Put shortly:
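Readout: MCP-1 ELISA on compound-treated HUVEC, sampled 24 h post-dosing. Baseline and negative control DMSO; bidirectional fit. Overt toxicity checked alongside by sulforhodamine B protein staining at time of biomarker measurement.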

Read-out in assay [15]: Human Leukocyte Antigen - DR isotype (HLADR), HLA-DRA (gene 3122)
The assay can be described thus: BSK_3C_HLADR: BioMAP Diversity Plus: 3C Assay for Human Leukocyte Antigen - DR isotype (HLADR) Biomarker Activity (AID 2283019).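 On outcome: ELISA of cell-surface HLA-DR on HUVEC 24 h after dosing.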 The note with it: primary human endothelial cells (HUVEC); actives raise or lower the signal. A digest of the protocol: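 Compound added to primary HUVEC cultures, 24 h incubation, then HLA-DR determined by ELISA; endpoint derived by bidirectional fitting relative to DMSO negative control.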

Read-out in assay [16]: Interleukin-8 (IL8), CXCL8 (gene 3576)
The assay can be described thus: BSK_3C_IL8: BioMAP Diversity Plus: 3C Assay for Interleukin-8 (IL8) Biomarker Activity (AID 2283020). The note with it: primary human endothelial cells (HUVEC); actives raise or lower the signal. Put shortly:
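Human vascular endothelial cells (umbilical vein) in the 3C system; IL-8 level detected by ELISA at 24 h post-dose, with DMSO as baseline.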

Assay [17] addresses human RAR-related Orphan Receptor beta (RORb), RORB (gene 6096) (UniProt Q92753). As to the kind of experiment: ATG_RORb_TRANS: Attagene TRANS-FACTORIAL HepG2 Assay for human RAR-related Orphan Receptor beta (RORb) (AID 2283010; active means hit-call score of the fitted dose curve at least 0.9, where 1 is the maximum). Put shortly: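 In this TRANS-format test, human HepG2 cells express chimeric NR-Gal4 fusion proteins driving GAL4-UAS reporters. After 24 h dosing, reporter transcripts are measured by fluorescent RT-PCR/capillary electrophoresis, with DMSO as negative control.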

Assay [18] concerns the target human RAR-related Orphan Receptor gamma (RORg), RORC (gene 6097) (UniProt P51449). The assay can be described thus: ATG_RORg_TRANS: Attagene TRANS-FACTORIAL HepG2 Assay for human RAR-related Orphan Receptor gamma (RORg) (AID 2283011; active means hit-call score of the fitted dose curve at least 0.9, where 1 is the maximum). Put shortly:
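Chimeric RORg-Gal4 transactivation in transfected HepG2; 24 h exposure; RT-PCR/capillary electrophoresis readout of reporter mRNA, DMSO baseline.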

Assay [19] concerns the target human Thyroid Receptor alpha (THRa1), THRA (gene 7067) (UniProt P10827). As to the kind of experiment: ATG_THRa1_TRANS: Attagene TRANS-FACTORIAL HepG2 Assay for human Thyroid Receptor alpha (THRa1) (AID 2283014; active means hit-call score of the fitted dose curve at least 0.9, where 1 is the maximum). A digest of the protocol:
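Measured here is mRNA from a GAL4-UAS reporter in transfected HepG2 cells carrying a Gal4-fused receptor, 24 h post-dose. DMSO served as negative control and baseline.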

Read-out in assay [20]: E-selectin (Homo sapiens) (UniProt P16581)
As to the kind of experiment: BSK_3C_Eselectin: BioMAP Diversity Plus: 3C Assay for Eselectin Biomarker Activity (AID 2283015).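 Further: cell surface E-selectin protein quantified by ELISA 24 h after dosing.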 The note with it: primary human endothelial cells (HUVEC); actives raise or lower the signal. A digest of the protocol:
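Endpoint derived by bidirectional fitting against DMSO vehicle; signal is ELISA-detected E-selectin from primary HUVEC at 24 h post-dosing, with parallel SRB staining (0.1% SRB, 560 nm) flagging cytotoxicity.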

Chain of human Thyroid Receptor alpha (THRa1), THRA (gene 7067) (P10827 whole entry, looked up, the tested form may be a part): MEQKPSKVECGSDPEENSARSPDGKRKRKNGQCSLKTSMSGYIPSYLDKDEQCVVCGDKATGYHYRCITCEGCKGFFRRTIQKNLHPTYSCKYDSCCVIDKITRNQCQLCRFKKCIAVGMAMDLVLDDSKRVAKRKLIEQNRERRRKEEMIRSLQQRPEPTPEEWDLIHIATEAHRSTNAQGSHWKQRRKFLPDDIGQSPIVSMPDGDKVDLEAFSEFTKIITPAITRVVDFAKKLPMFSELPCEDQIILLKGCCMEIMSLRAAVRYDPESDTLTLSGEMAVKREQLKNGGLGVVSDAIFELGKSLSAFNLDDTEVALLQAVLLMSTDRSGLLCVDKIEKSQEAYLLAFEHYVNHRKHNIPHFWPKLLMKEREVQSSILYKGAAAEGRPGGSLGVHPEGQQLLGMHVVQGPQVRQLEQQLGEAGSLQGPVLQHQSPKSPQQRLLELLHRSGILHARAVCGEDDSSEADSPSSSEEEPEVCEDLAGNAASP
Chain of human RAR-related Orphan Receptor gamma (RORg), RORC (gene 6097) (P51449 whole entry, looked up, the tested form may be a part): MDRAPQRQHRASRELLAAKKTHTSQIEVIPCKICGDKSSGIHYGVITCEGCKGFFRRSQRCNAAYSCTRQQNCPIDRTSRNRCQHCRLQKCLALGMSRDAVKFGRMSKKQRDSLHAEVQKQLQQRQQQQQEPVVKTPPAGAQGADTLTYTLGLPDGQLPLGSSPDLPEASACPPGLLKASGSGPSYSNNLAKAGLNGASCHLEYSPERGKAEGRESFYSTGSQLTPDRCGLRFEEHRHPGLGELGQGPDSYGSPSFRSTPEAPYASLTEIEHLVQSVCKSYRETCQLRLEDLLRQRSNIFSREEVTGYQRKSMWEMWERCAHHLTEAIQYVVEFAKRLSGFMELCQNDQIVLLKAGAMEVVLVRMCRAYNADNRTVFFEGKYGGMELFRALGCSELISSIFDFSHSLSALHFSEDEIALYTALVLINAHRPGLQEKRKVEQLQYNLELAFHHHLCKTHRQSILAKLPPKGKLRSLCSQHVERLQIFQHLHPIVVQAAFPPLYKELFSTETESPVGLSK
Chain of human Peroxisome Proliferator-activated Receptor alpha (PPARa), PPARA (gene 5465) (Q07869 whole entry, looked up, the tested form may be a part): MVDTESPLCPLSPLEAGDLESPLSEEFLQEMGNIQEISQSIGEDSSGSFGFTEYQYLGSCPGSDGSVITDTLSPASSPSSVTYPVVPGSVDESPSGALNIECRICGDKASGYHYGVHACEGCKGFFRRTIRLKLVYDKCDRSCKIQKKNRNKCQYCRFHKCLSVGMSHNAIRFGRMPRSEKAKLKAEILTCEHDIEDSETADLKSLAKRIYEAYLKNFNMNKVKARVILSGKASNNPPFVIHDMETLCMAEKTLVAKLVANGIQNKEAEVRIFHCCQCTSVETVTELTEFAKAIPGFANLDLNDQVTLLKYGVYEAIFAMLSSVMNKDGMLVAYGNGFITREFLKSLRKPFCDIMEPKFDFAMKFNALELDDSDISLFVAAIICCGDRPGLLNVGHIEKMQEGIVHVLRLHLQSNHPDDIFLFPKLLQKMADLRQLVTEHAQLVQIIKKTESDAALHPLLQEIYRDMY
Chain of human Retinoic Acid Receptor gamma (RARg), RARG (gene 5916) (P13631 whole entry, looked up, the tested form may be a part): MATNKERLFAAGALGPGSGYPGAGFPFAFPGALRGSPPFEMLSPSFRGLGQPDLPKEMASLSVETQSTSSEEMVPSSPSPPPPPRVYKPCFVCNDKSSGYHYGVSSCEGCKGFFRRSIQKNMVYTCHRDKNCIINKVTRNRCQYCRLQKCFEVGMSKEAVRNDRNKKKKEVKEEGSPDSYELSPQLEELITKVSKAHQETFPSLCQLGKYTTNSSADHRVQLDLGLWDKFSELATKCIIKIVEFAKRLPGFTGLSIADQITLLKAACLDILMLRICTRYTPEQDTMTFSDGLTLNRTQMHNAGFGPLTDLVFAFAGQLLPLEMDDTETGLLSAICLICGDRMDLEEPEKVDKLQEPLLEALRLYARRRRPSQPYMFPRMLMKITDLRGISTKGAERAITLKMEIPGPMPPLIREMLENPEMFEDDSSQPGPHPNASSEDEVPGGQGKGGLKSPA
Chain of Nuclear receptor subfamily 1 group I member 2 (Homo sapiens) (O75469 whole entry, looked up, the tested form may be a part): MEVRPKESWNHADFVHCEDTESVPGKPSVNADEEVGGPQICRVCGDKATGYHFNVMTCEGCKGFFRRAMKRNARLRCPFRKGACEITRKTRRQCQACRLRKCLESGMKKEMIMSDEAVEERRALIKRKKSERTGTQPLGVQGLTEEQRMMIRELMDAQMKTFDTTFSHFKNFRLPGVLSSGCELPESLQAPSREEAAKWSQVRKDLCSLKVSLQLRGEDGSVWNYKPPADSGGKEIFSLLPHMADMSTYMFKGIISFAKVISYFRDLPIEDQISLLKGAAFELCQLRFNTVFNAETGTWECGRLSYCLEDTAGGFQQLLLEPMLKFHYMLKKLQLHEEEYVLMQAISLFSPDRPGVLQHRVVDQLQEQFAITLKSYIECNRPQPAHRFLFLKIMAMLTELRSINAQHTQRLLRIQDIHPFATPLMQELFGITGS
Chain of Peroxisome proliferator-activated receptor gamma (Homo sapiens) (P37231 whole entry, looked up): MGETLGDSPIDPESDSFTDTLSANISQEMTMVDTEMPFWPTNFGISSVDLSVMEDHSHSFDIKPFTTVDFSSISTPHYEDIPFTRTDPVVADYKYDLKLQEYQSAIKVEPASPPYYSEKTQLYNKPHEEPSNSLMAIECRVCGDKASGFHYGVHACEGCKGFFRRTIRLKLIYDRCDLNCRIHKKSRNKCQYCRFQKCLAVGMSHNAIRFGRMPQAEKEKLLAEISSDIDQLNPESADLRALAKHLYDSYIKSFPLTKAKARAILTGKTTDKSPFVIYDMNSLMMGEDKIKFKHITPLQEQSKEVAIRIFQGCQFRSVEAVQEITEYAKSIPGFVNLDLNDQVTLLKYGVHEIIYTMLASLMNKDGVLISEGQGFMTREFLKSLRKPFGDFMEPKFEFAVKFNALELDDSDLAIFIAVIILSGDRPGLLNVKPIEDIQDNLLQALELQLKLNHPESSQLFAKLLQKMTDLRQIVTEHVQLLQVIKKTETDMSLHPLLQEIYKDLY
Chain of human RAR-related Orphan Receptor beta (RORb), RORB (gene 6096) (Q92753 whole entry, looked up, the tested form may be a part): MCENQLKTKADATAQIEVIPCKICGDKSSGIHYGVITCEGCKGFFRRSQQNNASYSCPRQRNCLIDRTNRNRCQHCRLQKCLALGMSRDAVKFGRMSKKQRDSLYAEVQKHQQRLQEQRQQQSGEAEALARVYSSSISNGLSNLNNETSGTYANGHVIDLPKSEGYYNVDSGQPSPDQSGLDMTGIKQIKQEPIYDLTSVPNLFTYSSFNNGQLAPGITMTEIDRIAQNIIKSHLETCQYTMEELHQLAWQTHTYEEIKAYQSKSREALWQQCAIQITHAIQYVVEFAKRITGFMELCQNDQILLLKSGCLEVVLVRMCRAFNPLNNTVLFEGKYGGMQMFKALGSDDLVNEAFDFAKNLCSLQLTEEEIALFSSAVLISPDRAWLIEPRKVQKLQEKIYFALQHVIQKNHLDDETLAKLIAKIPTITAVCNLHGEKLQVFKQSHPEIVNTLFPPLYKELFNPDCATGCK

Consider `CC(C)(C)c1cccc(O)c1`, for which the outcome in [1], in [2], in assay [3], in assay [4], in assay [5] and in [6] was inactive. Besides, the outcome in assay [7], in [9], in [10], in assay [12], in assay [13] and in [14] was inactive. In addition, the outcome in [15] and in assay [16] was inactive. The results for the AC50 in assay [8] and in assay [11] were 27.2 µM (active) and 66.4 µM (active), respectively.

In the case of `NC(=O)c1c(Cl)cccc1Cl`, the outcome in assay [1], in assay [2], in assay [3], in assay [4], in assay [6] and in assay [7] was inactive. Also, the molecule was classed as inactive in assay [17], in [18], in assay [10], in assay [19], in [20] and in assay [12]. Also, the outcome in [13], in assay [14], in [15] and in assay [16] was inactive. For the same molecule, in [8], the AC50 is 0.36 µM (active).

For `CCCCOCCOCCO`, the result in [1], in assay [4], in assay [5], in [6], in [9] and in assay [17] was inactive. For the same molecule, the molecule was called inactive in assay [19], in [12], in [13], in assay [14], in [15] and in assay [16].

With `CCCCCCCCCC(=O)OCC`, the AC50 in [1] was 34.3 µM (active); in assay [2], 64.9 µM (active); in assay [4] it was 35.1 µM (active); in assay [6], 20 µM (active); in assay [7], 84.8 µM (active); in [11] it was 100 µM (active). Also, the AC50 is 20 µM (active) in assay [12]; 32 µM (active) in assay [13]; 29.7 µM (active) in [14]; 14.4 µM (active) in assay [15]; 33.2 µM (active) in assay [16]. The molecule was called inactive in [3], in [8], in assay [9], in [18] and in assay [10].

As to `C=CC(=O)OCC(CO)(COC(=O)C=C)COC(=O)C=C`, the AC50 in assay [1] was 0.41 µM (active); in [4], 0.574 µM (active); in assay [6], 0.131 µM (active); in [12] it was 0.898 µM (active); in assay [13], 0.185 µM (active); in [14], 0.333 µM (active). For the same molecule, the results for the AC50 in [15] and in assay [16] were 0.135 µM (active) and 0.303 µM (active), respectively. The result in assay [2], in [3], in assay [7], in [11] and in [19] was inactive.

Take `O=C1OC2(c3ccc(O)cc3Oc3cc(O)ccc32)c2ccccc21`: the result in [1], in assay [2], in [3], in assay [4], in assay [7] and in assay [17] was inactive. Besides, the call in assay [18], in assay [10], in assay [19], in [12], in [13] and in assay [14] was inactive. The AC50 in assay [6] was 20 µM (active); in assay [8], 0.896 µM (active); in [15] it was 20 µM (active); in assay [16] it was 20 µM (active).

With `CCn1cc(C(=O)O)c(=O)c2ccc(C)nc21`, the result in assay [1], in assay [4], in [6], in [7], in [8] and in assay [17] was inactive. The result in assay [10], in assay [12], in assay [13], in [14], in assay [15] and in [16] was inactive.
